# Assay results reported in PubChem BioAssay (NCI).
# Compounds without any hit were thinned out: in the full panel of roughly 83,000, 20% have a hit.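 Single-concentration screen, 48 h exposure, 96-well plates. Endpoint: percent growth. Below 10 = active.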 Unmarked numbers belong to inactive results. Calls of active or inactive are those of the source.
# How the values were obtained:
# Test in all cases: NCI-60 one-dose screen, 48 h (100 = growth as untreated, 0 = no growth, -100 = all killed)
# SK-MEL-2 melanoma = settings: 10 µM unless noted
# EKVX NSCLC = settings: 10 µM unless noted
# SN12C renal = settings: 10 µM unless noted
# UO-31 renal = settings: 10 µM unless noted
# TK-10 renal = settings: 10 µM unless noted
# ACHN renal = settings: 10 µM unless noted
# A498 renal = settings: 10 µM
# HL-60(TB) leukemia = settings: 10 µM unless noted
# CCRF-CEM leukemia = settings: 10 µM unless noted
# MOLT-4 leukemia = settings: 10 µM unless noted
# SR leukemia = settings: 10 µM unless noted
# RPMI-8226 leukemia = settings: 10 µM unless noted
# OVCAR-8 ovarian = settings: 10 µM unless noted
# OVCAR-5 ovarian = settings: 10 µM unless noted
# OVCAR-4 ovarian = settings: 10 µM unless noted
# IGROV1 ovarian = settings: 10 µM unless noted
# OVCAR-3 ovarian = settings: 10 µM unless noted
# HS 578T breast = settings: 10 µM unless noted
# SK-OV-3 ovarian = settings: 10 µM unless noted
# CAKI-1 renal = settings: 10 µM unless noted
SMILES,growth (SK-MEL-2 melanoma),growth (EKVX NSCLC),growth (SN12C renal),growth (UO-31 renal),growth (TK-10 renal),growth (ACHN renal),growth (A498 renal),growth (HL-60(TB) leukemia),growth (CCRF-CEM leukemia),growth (MOLT-4 leukemia),growth (SR leukemia),growth (RPMI-8226 leukemia),growth (OVCAR-8 ovarian),growth (OVCAR-5 ovarian),growth (OVCAR-4 ovarian),growth (IGROV1 ovarian),growth (OVCAR-3 ovarian),growth (HS 578T breast),growth (SK-OV-3 ovarian),growth (CAKI-1 renal)
CCOC(=O)[C@@H](C)C[C@H](Cc1ccccc1)NC(=O)c1csc([C@@H](C[C@H](C(C)C)N(C)C(=O)[C@@H](NC(=O)[C@H]2CCCCN2C)C(C)(C)C)OC(C)=O)n1,1.39% (active),31.5%,13.3%,20.6%,49.2%,17.1%,-11.4% (active),-33.2% (active),1.8% (active),7.61% (active),3.63% (active),11.9%,6.71% (active),32.3%,42.7%,18.1%,-6.79% (active),6.42% (active),–,–
Cc1cc(-c2nc3cc(F)ccc3[se]2)cc(F)c1N,101%,66.4%,95.5%,55.8%,57.6%,79%,74.8%,87.2%,85.2%,83.6%,23.9%,66.8%,104%,51.2%,63.3%,37.3%,87.2%,102%,–,–
COC(=O)[C@@]1(C)CC[C@]2(C)CC[C@]3(C)C4=CC=C5C(=CC(=O)C(O)=C5C)[C@]4(C)CC[C@@]3(C)[C@@H]2C1,-87.6% (active),-77.8% (active),-88.2% (active),-99.4% (active),-95.7% (active),-100% (active),–,-53.1% (active),-41.2% (active),-43.3% (active),-46.7% (active),-26.7% (active),-72.9% (active),-93.1% (active),-95% (active),-77.4% (active),-92.1% (active),-41.6% (active),-97.6% (active),–
CCCCN1CCCC[C@@H]1C(=O)N[C@H](C(=O)N(C)[C@H](C[C@@H](OC(C)=O)c1nc(C(=O)NC2CCC(C(=O)OC)CC2)cs1)C(C)C)C(C)C (stereo not given in full),35.5%,34.8%,46.3%,52.8%,55.6%,54.8%,–,-30.4% (active),5.58% (active),19.2%,20.4%,16.8%,24.6%,57%,52.2%,39.5%,-29.5% (active),14.5%,–,–
COC(=O)[C@@H](C)C[C@H](Cc1ccccc1)NC(=O)c1csc([C@@H](C[C@H](C(C)C)N(C)C(=O)[C@@H](NC(=O)[C@H]2CCCCN2C)C(C(F)(F)F)C(F)(F)F)OC(C)=O)n1,34.5%,40.4%,28.3%,33.1%,28.5%,28.2%,-4.49% (active),-33.7% (active),4.93% (active),5.94% (active),–,–,16.8%,39.6%,43.7%,20.2%,-42.5% (active),17.6%,16.4%,–
CN(C)C(=O)Oc1ccccc1,108%,104%,106%,103%,107%,101%,–,94.5%,104%,110%,109%,104%,102%,82.4%,101%,108%,120%,–,–,–
O=P(N1CC1)(N1CC1)N1CCc2ccccc21,121%,119%,92.4%,92.2%,110%,108%,106%,–,104%,–,–,–,103%,112%,115%,130%,107%,106%,111%,–
N#C[Se]CCN1C(=O)c2ccccc2C1=O,43.7%,33.8%,64.4%,15.9%,15.3%,63.2%,-12.5% (active),–,21.1%,17.4%,27.7%,59.5%,30.3%,41.4%,67.4%,26.1%,39.2%,21.9%,56.4%,–
CC1(C)N=C(N)N=C(N)N1c1cccc(CCCCc2ccc(Cl)c(S(=O)(=O)F)c2)c1,52.3%,51.5%,30.5%,92.4%,55.5%,87.5%,86.1%,18.8%,28.1%,38.3%,–,45.7%,19.4%,49.6%,50.5%,–,47.1%,83.9%,72.8%,–
COC(=O)[C@@H](C)C[C@H](Cc1ccc(F)cc1)NC(=O)c1csc([C@@H](C[C@H](C(C)C)N(C)C(=O)[C@@H](NC(=O)[C@H]2CCCCN2C)C2CC2)OC(C)=O)n1,24.4%,43.2%,31.6%,55.8%,72.4%,34%,9.1% (active),-35.1% (active),12.6%,17.8%,–,20.4%,22.4%,49.8%,46%,30.7%,-25% (active),41.1%,29.1%,–
CCCCCCCC[n+]1ccc2ccccc2c1,24.5%,75.3%,48.3%,71%,62.9%,94.8%,93.1%,–,43.3%,58%,47.8%,13.8%,55.7%,88.5%,46.4%,64.1%,50.2%,76.1%,62.9%,–
O=C(CN1CCN(C(=O)c2ccco2)CC1)Nc1ccc(Cl)cc1C(=O)c1ccccc1Cl,46.6%,94.3%,105%,35.3%,–,81.3%,83.8%,49.4%,163%,54.2%,72.7%,53.6%,87.1%,95.9%,87.5%,57.8%,115%,78.3%,112%,91.7%
COC(=O)[C@@H](C)C[C@H](Cc1ccccc1)NC(=O)c1csc([C@@H](C[C@H](C(C)C)N(C)C(=O)[C@@H](NC(=O)[C@H]2CCCCN2C)c2ccc(F)cc2)OC(C)=O)n1,30.2%,29.8%,15.4%,35.2%,–,19.4%,-9.07% (active),–,8.77% (active),8.23% (active),6.27% (active),17.9%,26.8%,20.7%,48.4%,27%,-17% (active),1.1% (active),–,14%
Clc1cccc(Cl)c1Cl,74.5%,95.7%,120%,85.3%,86.8%,–,107%,99.6%,96.4%,104%,92.7%,110%,112%,97.8%,106%,104%,94.2%,–,104%,–
N#CCCNc1ccccc1,112%,98%,111%,93.6%,115%,101%,–,-10.8% (active),80.6%,79.3%,–,95.2%,114%,104%,105%,119%,106%,–,121%,–
CCCCCCCCC(CO)NCCc1ccccc1 (stereo not given),96.3%,119%,99.4%,88.1%,98.8%,–,95.2%,70.1%,62%,60.5%,76.7%,80.4%,81.1%,101%,108%,105%,107%,106%,102%,–
C=COC(=O)CCN1CC1,115%,103%,102%,90.6%,110%,–,77.4%,92.3%,105%,98.2%,100%,104%,104%,110%,107%,108%,112%,104%,101%,–
